Of roughly 7,900 targets only a part is listed; those with a hit were picked by preference. About 0.6% of all pairs of compound and target were hits.
compound: COc1cccc2cc(-c3nc([C@H]4CC[C@H](C(=O)O)CC4)n4ncnc(N)c34)[nH]c12; assay: log2 fold change, soluble protein after heating vs DMSO (PISA); higher = thermal stabilisation; K562 cells, 10 uM, 30 min; active = over 0.2 and 3.5 SD of the protein, either way, in both replicates (recomputed)
Outline: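 For each measurement, 10 μM compound was applied for 30 min to K562 cells at 2×10^6 cells/mL. Aliquots were heated for 3 min across 48°C-58°C, pooled, and extracted in PBS with 0.5% NP-40 at 4°C; the supernatant after 21,000xg for 90 min was soluble protein. This was quantified by TMTpro 16plex LC-MS/MS with channel sums equalised, and thermal stability was reported relative to control samples from duplicates, on a log2 fold-change scale.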

Sequence of UniProt Q8N4L2 (Q8N4L2 whole entry, looked up): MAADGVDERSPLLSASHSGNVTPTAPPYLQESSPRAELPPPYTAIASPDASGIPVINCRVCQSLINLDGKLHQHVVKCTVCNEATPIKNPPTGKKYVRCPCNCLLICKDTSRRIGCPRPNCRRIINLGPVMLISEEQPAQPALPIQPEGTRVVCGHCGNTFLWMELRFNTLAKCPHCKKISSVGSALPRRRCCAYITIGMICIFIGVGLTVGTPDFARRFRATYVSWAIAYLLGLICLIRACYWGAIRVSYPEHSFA
Sequence of UniProt P35227 (P35227 whole entry, looked up): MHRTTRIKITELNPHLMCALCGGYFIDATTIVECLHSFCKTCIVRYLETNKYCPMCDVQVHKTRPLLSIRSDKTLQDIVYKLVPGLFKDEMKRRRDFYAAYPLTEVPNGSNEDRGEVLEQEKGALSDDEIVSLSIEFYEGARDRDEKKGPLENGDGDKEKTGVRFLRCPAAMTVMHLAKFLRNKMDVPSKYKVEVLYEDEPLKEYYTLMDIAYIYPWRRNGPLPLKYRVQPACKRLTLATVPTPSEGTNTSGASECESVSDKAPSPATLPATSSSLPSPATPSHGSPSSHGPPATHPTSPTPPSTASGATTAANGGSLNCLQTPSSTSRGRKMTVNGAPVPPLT
Sequence of UniProt Q5VTL8 (Q5VTL8 whole entry, looked up): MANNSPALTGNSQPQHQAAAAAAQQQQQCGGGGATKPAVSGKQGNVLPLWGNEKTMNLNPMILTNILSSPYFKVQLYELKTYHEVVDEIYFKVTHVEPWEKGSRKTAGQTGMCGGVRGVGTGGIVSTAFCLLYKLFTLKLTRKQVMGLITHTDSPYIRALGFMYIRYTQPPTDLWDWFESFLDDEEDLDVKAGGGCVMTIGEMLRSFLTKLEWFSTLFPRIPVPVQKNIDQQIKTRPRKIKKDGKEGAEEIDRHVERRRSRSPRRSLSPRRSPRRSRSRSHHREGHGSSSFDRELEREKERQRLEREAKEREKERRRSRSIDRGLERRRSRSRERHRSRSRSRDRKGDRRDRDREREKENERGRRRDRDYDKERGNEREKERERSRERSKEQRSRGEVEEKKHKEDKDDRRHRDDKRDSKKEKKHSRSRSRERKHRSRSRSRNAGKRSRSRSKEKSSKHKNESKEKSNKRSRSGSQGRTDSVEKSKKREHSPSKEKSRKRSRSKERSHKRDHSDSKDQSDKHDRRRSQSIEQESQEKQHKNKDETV
Sequence of UniProt Q8IZL8 (Q8IZL8 whole entry, looked up): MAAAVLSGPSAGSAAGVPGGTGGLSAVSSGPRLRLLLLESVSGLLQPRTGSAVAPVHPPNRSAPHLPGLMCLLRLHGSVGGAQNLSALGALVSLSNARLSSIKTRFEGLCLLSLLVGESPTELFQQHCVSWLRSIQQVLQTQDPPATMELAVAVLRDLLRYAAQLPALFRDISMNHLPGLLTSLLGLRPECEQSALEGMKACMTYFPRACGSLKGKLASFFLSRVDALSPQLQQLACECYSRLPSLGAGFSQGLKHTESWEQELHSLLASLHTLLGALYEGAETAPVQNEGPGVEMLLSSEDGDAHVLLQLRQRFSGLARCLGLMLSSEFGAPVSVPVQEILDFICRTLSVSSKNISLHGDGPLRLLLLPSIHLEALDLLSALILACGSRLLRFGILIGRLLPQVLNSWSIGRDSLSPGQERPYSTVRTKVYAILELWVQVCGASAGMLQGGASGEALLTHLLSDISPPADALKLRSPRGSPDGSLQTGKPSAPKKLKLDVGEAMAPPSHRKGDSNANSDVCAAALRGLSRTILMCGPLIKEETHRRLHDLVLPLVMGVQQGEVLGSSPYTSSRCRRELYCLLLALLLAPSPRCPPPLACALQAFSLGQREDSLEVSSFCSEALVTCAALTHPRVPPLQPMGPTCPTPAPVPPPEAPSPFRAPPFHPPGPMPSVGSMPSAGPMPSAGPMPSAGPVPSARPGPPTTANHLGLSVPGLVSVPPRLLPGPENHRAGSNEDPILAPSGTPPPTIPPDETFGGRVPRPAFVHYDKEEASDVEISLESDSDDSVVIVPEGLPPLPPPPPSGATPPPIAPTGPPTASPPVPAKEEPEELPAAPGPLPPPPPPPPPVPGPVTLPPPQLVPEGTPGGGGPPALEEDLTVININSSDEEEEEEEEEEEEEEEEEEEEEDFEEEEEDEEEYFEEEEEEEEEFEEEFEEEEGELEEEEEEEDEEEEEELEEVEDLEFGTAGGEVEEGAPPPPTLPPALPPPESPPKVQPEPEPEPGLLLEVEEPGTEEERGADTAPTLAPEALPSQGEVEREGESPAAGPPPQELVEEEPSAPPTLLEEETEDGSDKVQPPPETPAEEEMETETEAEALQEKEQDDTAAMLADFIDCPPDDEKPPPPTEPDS
Sequence of UniProt Q9UPN7 (Q9UPN7 whole entry, looked up): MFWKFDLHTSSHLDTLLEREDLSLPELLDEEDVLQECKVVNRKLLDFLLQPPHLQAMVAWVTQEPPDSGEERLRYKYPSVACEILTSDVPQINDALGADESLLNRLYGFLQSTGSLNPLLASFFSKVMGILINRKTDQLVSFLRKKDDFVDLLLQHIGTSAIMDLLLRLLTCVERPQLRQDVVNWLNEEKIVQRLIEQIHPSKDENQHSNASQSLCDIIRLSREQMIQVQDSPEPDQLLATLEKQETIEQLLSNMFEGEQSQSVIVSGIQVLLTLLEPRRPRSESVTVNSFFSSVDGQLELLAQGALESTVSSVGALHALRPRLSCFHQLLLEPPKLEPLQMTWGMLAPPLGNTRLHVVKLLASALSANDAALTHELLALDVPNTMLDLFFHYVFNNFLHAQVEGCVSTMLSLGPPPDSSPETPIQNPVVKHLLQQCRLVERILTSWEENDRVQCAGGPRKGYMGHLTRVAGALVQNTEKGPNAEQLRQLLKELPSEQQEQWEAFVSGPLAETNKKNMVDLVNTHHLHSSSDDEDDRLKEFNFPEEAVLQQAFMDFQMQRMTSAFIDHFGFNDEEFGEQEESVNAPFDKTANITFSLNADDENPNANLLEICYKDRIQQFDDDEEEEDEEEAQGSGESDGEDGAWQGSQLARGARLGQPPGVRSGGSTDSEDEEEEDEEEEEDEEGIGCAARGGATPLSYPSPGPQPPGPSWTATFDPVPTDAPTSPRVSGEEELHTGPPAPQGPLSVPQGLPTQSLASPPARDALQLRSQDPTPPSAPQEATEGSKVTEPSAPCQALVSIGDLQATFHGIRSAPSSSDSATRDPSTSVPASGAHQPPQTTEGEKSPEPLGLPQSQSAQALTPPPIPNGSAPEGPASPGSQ
Sequence of UniProt Q9H3S7 (Q9H3S7 whole entry, looked up): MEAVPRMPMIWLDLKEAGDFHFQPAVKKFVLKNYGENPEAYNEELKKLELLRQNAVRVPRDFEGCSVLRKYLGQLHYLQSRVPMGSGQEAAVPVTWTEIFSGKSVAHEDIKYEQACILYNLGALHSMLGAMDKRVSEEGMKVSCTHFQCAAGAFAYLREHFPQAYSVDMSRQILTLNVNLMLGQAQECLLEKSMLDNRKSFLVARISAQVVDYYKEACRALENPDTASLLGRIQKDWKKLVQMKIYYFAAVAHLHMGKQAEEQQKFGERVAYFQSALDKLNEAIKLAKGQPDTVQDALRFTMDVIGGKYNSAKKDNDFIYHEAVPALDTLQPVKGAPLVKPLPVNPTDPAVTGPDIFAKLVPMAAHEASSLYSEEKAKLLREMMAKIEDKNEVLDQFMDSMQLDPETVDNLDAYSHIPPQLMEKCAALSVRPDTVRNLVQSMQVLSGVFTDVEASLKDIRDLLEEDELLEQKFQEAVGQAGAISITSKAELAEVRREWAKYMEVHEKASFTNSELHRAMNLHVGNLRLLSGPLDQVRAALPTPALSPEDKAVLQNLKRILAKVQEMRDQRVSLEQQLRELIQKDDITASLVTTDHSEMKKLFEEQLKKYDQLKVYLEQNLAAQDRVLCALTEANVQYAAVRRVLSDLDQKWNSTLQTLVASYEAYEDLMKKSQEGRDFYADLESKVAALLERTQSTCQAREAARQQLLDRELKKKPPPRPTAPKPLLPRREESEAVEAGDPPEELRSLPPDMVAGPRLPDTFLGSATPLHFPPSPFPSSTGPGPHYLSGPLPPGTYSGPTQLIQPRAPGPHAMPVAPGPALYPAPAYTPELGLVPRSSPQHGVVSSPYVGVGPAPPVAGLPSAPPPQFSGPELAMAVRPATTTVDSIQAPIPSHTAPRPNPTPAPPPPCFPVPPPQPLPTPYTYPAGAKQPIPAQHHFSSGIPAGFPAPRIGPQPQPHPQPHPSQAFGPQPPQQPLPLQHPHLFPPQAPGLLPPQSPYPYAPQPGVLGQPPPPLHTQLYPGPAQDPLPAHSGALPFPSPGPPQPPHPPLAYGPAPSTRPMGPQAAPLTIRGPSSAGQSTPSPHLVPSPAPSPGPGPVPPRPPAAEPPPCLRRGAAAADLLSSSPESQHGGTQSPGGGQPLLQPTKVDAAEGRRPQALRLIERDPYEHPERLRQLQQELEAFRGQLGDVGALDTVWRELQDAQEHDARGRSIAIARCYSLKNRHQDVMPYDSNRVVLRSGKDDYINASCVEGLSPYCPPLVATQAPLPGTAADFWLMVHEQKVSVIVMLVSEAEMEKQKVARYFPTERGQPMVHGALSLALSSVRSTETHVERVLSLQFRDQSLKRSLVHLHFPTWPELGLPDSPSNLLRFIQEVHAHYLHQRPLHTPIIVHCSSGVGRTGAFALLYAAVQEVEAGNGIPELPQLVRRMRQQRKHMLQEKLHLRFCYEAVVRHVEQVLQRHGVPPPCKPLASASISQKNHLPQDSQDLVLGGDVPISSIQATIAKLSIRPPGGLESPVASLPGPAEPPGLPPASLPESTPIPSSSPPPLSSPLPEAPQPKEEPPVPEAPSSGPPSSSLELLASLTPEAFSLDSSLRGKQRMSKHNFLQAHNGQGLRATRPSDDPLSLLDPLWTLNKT
Sequence of UniProt Q9UKL6 (Q9UKL6 whole entry, looked up): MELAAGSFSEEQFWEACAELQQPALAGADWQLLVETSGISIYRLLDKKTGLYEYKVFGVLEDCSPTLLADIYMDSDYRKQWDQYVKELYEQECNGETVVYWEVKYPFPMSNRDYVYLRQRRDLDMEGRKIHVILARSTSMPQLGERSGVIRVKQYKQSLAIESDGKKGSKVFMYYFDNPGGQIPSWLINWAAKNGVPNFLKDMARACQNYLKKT

log2 fold change, inactive:
PPP6R1 (UniProt Q9UPN7) 0.014, PLIN2 (UniProt Q99541) 0.028, PELP1 (UniProt Q8IZL8) 0.042, PCGF2 (UniProt P35227) 0.018, PTPN23 (UniProt Q9H3S7) -0.008, PBK (UniProt Q96KB5) -0.169, POTEI (UniProt P0CG38) 0.067, PDE4DIP isoform 4 (UniProt Q5VU43) -0.022, PSMD2 (UniProt Q13200) -0.053, PPT2 isoform 3 (UniProt Q9UMR5) 0.093, PLA2G15 (UniProt Q8NCC3) 0.056, PRPF38B (UniProt Q5VTL8) 0.043, PELO (UniProt Q9BRX2) 0.001, PIGT (UniProt Q969N2) -0.013, PRKCQ (UniProt Q04759) -0.008, PDCD6IP (UniProt Q8WUM4) -0.118, PRIM2 (UniProt P49643) -0.033, POLR2B (UniProt P30876) 0.007, PIP4P2 (UniProt Q8N4L2) -0.016, PTMA (UniProt P06454) 0.043, POLD3 (UniProt Q15054) 0.1, PCTP (UniProt Q9UKL6) -0.031, PSMC3 (UniProt P17980) -0.038
